Rtt109 HAT inh – inhibitors of C. albicans Rtt109/Vps75 HAT, primary screen, biochemical, ThioGlo CoA-SH fluorescence, plate reader; hit rate 0.16% among 330,000; AID 540336, 2011; Histone acetyltransferase RTT109 (Candida albicans (strain SC5314 / ATCC MYA-2876)), …; purified Rtt109/Vps75, 4 h; inhibition, % at 34.9 µM;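 active = inhibition of at least 50% in every replicate; inconclusive = best replicate reaches 50% inhibition but some replicates fall short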
V-ATPase pHluor – regulators of yeast V-ATPase proton pumping, primary screen, pHLuorin cytosolic pH fluorescence | S. cerevisiae | response, % at 10 µM | hit rate 0.37% among 350,000 | AID 504577, 2011; in the data active = response mostly above about 7.3%, no sharp cut-off; inactive = mostly below about 5.4%; note: actives read high
MIN6 prolif-1 – inducers of MIN6 beta-cell proliferation, primary screen, ATP luminescence, uHTS. MIN6 cells proliferation, ATPlite luminescence, 48 h; cells starved in 0.2% serum; 100% = growth in 10% serum. proliferation, % at 10 µM. hit rate 0.29% among 330,000. AID 2380, 2010;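 active = compounds whose signal lies at least 3.5 SD above the mean of all wells on their plate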;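 note: 0% = DMSO-treated cells in low-serum medium and 100% = 10% serum control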
HDAC3 inhib – HDAC3 deacetylase inhibitors, primary screen, biochemical, fluorescence, cell-free homogeneous. hit rate 0.15% among 320,000. AID 2718, 2010. recombinant HDAC3, fluorogenic peptide/trypsin coupled. inhibition, % at 8.3 µM; in the data active = inhibition above about 26%, passing the limit was not always enough; inconclusive = no clear call, values can overlap the other calls
DAGLB inh – DAGLB lipase inhibitors, primary screen, biochemical, fluorescence, HTS; AID 504411, 2011; hit rate 0.059% among 340,000; HEK293T DAGLB membrane lysate, EnzChek fluorogenic substrate; inhibition, % at 5.17 µM; in the data active = inhibition above about 34%;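 note: 0% = enzyme with vehicle and 100% = wells lacking enzyme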
Target sequence (Q8NCG7 whole entry, looked up): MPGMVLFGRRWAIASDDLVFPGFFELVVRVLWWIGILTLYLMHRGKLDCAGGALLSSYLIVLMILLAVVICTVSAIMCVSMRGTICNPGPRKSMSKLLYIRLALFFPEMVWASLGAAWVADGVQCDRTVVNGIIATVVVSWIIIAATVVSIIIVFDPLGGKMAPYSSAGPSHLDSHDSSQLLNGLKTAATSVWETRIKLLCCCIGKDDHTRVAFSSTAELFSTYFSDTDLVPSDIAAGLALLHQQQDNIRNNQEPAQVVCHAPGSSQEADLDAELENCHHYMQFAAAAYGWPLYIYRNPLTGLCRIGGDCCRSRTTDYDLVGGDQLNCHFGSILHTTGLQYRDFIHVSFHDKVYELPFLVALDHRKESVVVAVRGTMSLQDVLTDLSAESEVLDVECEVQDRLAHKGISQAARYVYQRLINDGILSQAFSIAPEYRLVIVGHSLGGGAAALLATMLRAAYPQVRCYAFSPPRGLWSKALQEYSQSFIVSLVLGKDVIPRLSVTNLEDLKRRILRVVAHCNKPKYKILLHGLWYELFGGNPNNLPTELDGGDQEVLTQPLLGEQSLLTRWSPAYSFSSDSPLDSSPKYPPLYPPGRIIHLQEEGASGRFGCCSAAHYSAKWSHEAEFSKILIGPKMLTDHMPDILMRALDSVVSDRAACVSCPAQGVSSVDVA
MIN6 prolif-2 – inducers of beta-cell proliferation in MIN6, confirmation, MIN6 cells, mouse | shares compounds with MIN6 prolif-1 | ATPlite luminescence, 48 h; cells kept in 0.2% serum; scaled between 0.2% and 10% serum | proliferation increase, % at 50 µM | 920 tested, under 10 active | AID 463095, 2010;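 active = proliferation increase above 40% at any of the four tested concentrations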
DAGLB confirm – DAGLB lipase inhibitors, retest, confirmation, biochemical, fluorescence, HEK293T membranes | inhibition, % at 5.17 µM | hit rate 73% among 190 | shares compounds with DAGLB inh | HEK293T DAGLB membrane lysate, EnzChek fluorogenic substrate;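 active = mean inhibition over triplicate wells above a set limit taken from the primary lipase screen, cut at about 34% in these data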;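 note: 0% = DAGLB with DMSO and 100% = wells lacking DAGLB enzyme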
VATPase regulator – yeast V-ATPase proton pumping modulators, confirmation, S. cerevisiae, pH-sensitive GFP, second cherry-pick; response, % at 10 µM; shares compounds with V-ATPase pHluor; hit rate 2% among 980; S. cerevisiae pHLuorin cytosolic pH, V-ATPase proton transport; in the data active = response above about 24%;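 note: plate controls were vehicle wells for no effect and positive control wells for full effect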
* = called active by the depositor; ? = inconclusive; . = not tested or not shown; ! = not active in a repeat. Sampled rows, rich in hits. Any-hit rate of the full collection: about 0.96%.

SMILES | Rtt109 HAT inh | V-ATPase pHluor | MIN6 prolif-1 | HDAC3 inhib | DAGLB inh | others
CCCCCCCCn1sccc1=O | -2 | 37* | -7 | 0 | -13
O=C(CF)NC(NC(=S)Nc1ccccc1O)C(Cl)(Cl)Cl (stereo unspecified) | 40 | -3 | -3 | -3 | 3
CCCCCCCCc1ccc(O)cc1 | -5 | 27* | -3 | 9 | -13
CCOc1ccc(N2C(=O)/C(=C/c3ccc(C)o3)C(=O)NC2=S)cc1 | 0 | 6 | -3 | -1 | 7
c1ccc(C(OCCN2CCN(c3ncccn3)CC2)c2ccccc2)cc1 | -8 | 2 | -3 | 6 | 0
COC(=O)C1=C(C)NC(C)=C(C(=O)OC)C1c1ccccc1[N+](=O)[O-] | 134*! | 5 | -8 | -4 | 1
O=C1NC(=O)C(Sc2ccccc2[N+](=O)[O-])C(=O)N1 | 86* | -1 | -1 | 4 | -24
CC1(C)CCCN1CCC(C(N)=O)(c1ccccc1)c1ccccc1 | 8 | 0 | . | . | 0
CCCCCn1c(NC(=O)c2ccco2)c(C(=O)OCC)c2nc3ccccc3nc21 | 34 | 11* | -1 | -5 | -17
COC(=O)C1=C(C)NC(=S)NC1c1ccc(N(CCCl)CCCl)cc1Cl (stereo unspecified) | -1 | -1 | . | . | -1
CN1C(=O)/C(=C/c2ccc(Cl)s2)C(=O)NC1=S | 6 | 25* | . | 0 | 5
COc1ccc(-c2nc3ccccc3n2OC(=O)N(C)C)cc1 | -5 | 7 | 0 | 4 | -3
Cc1ccc(N2C(=O)NC(=O)/C(=C/c3ccc(OC(=O)c4cccs4)cc3)C2=O)cc1 | -23 | 1 | -3 | 56* | -1
CCC1(C(=O)c2ccc(C)cc2)C2c3ccccc3OC(=O)C21C(=O)O (stereo unspecified) | -4 | 7 | 1 | 2 | 6
COC(=O)C1=C(c2cccc(OCc3ccccc3)c2)C[C@@H]2CC[C@H]1N2C(=O)NCCc1ccc(F)cc1 | 0 | 3 | -7 | ? | -2
Clc1ccc(CSC(Cn2ccnc2)c2ccc(Cl)cc2Cl)cc1 (stereo unspecified) | 44 | 1 | -8 | ? | 2
COc1ccc(NC(=O)C2C3CCC(O3)C2C(=O)O)c(OC)c1 (stereo unspecified) | 4 | -4 | 6.7* | -4 | -1 | MIN6 prolif-2=-3
COC(=O)C1=C(c2ccc(OC(F)(F)F)cc2)C[C@@H]2CC[C@H]1N2C(=O)NCCOc1ccccc1Cl | 5 | -2 | -7 | 34* | -3
C[C@H]1CC[C@H]2NCCN[C@H]2C1 | 56* | 0 | 0 | -4 | -4
COc1ccc(OC)c(N2C(=O)/C(=C/c3ccco3)C(=O)NC2=S)c1 | . | . | 0 | 0 | .
COP(=O)(OC)C(Nc1ccccc1)c1ccccc1 (stereo unspecified) | -1 | -2 | -4 | 2 | 0
CC(C)(C)N1Cc2ccccc2C1=N | 1 | . | 0 | -2 | 0
COc1ccc(CC(C)NC2CCCCCC2)cc1 (stereo unspecified) | -3 | 1 | 6.1* | 5 | 1 | MIN6 prolif-2=-2
CN(C)C(=O)On1c(-c2ccccc2)nc2ccc(Cl)cc21 | 5 | -3 | 12* | -6 | -1 | MIN6 prolif-2=-6
O=[N+]([O-])c1cc(O)c(O)c([N+](=O)[O-])c1 | 8 | 3 | 0 | 5 | 42* | DAGLB confirm=33
SMILES | Rtt109 HAT inh | V-ATPase pHluor | MIN6 prolif-1 | HDAC3 inhib | DAGLB inh | others
C/C(=N\N1CCCCCC1)c1c(O)n(-c2ccc(C)cc2)c(=O)[nH]c1=O | 19 | 8.7* | 0 | 2 | 1 | VATPase regulator=-4
Cc1ccc(N2C(=O)NC(=O)/C(=C\c3ccoc3)C2=O)cc1 | 7 | 5.9* | 1 | -8 | -2
Clc1ccc(COC(Cn2ccnc2)c2ccc(Cl)cc2Cl)cc1 (stereo unspecified) | 74*! | 12 | -8 | 2 | -1
CCCN1CCc2cccc3c2[C@H]1Cc1ccc(O)c(O)c1-3 | 4 | 0 | -8 | -2 | 10
COc1ccc(C(=O)C2CCCN(Cc3cccc(C)n3)C2)c(OC)c1 (stereo unspecified) | -3 | -5 | -2 | . | -1
C[C@]12CC[C@@H]3c4ccc(O)c(O)c4CC[C@H]3[C@@H]1CC[C@@H]2O | 132* | -1 | -8 | 3 | 0
COC(=O)C1=C(c2ccc(OC(F)(F)F)cc2)C[C@@H]2CC[C@H]1N2C(=O)NCCOc1ccccc1 | 25 | -3 | -6 | 19 | -5
CCCCCCn1c(=O)c(C(=O)Nc2ncccc2C)c(O)c2ccccc21 | 12 | -1 | 6.6* | -1 | -1 | MIN6 prolif-2=-6
Cc1ccccc1[N+](=O)[O-] | 1 | 1 | 1 | -4 | -1
O=C1CC(=O)N(Cc2ccccc2)C(=S)N1 | 10 | 3 | -2 | 6 | 12
NNc1n[nH]c(=S)n1N | 139* | -4 | -3 | 3 | 0
CCCN(CC1CC1)CC(O)c1ccccc1 (stereo unspecified) | 3 | -1 | -2 | . | 1
Cc1cccc(-n2c(O)c(/C=N/Nc3nc4c(c(=O)n(C)c(=O)n4C)n3C)c(=O)[nH]c2=S)c1 | 5 | 0 | -3 | 5 | 5
C[N+](C)(C)CCc1ccc(O)cc1 | -1 | -1 | 0 | 10 | -2
CC1CCCCC1NC1CCN(C)CC1 (stereo unspecified) | 8 | 8 | 6.0* | -4 | -2 | MIN6 prolif-2=-3
CC(C)N(CCC(C(N)=O)(c1ccccc1)c1ccccn1)C(C)C (stereo unspecified) | 2 | -6 | 13*! | -1 | 2 | MIN6 prolif-2=4
C=CCN1C(=O)/C(=C/c2ccc(Br)s2)C(=O)NC1=S | 0 | 5 | -4 | 3 | 10
COc1ccc(N2C(=O)/C(=C/c3ccc(C)o3)C(=O)NC2=S)cc1 | -16 | 11* | -4 | . | -3 | VATPase regulator=82*
O=[N+]([O-])c1ccccc1Cl | -1 | 0 | 2 | -4 | -2
COc1ccc(OC)c(N2C(=O)NC(=O)/C(=C/c3ccc([N+](=O)[O-])s3)C2=O)c1 | 25 | 125* | -7 | 1 | 11
O=C1C2CCCC1C(N1CCCC1)CC2 (stereo unspecified) | 1 | -1 | 2 | 1 | -2

Compound activity (PubChem BioAssay)
